Measurements from PubChem BioAssay AID1159580 (chemical genetic matrix, 2015).
Screen size: about 5,500 compounds; about 2,000 (36%) were called active. About 18% were inconclusive and are not listed. Cut-off read from the data, not from the text of the source: active = normalized growth mostly below about 0.91 (no sharp cut-off); inconclusive = no clear call, values can overlap the other calls; inactive = mostly above about 0.92. The list shows a part of the results.

Experiment: chemical genetic growth profiling, strain panel (AID 1159580);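 note: tested at 20 µM; growth read once vehicle control cultures reached saturation at 30 °C; 1 = growth at the plate median or of vehicle wells; lower values mean less growth of the strain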
Conditions: S. cerevisiae deletion strains, growth OD

Measured: normalized growth

CC(=O)O[C@@H]1CC2C(C)(C)CCC(=O)[C@]2(C)C2CC[C@@]3(C)[C@H](c4ccoc4)OC(=O)C4OC43[C@@]21C (stereo partly specified)
inactive: locus YAL013W, strain DEP1, hits give low values 1 | locus YAL021C, strain ccr4, hits give low values 0.98 | locus YAL026C, strain drs2, hits give low values 1 | locus YAL030W, strain snc1, hits give low values 1.01 | locus YBL061C, strain skt5, hits give low values 1.01 | locus YBR009C, strain hhf1, hits give low values 1 | locus YBR021W, strain FUR4, hits give low values 0.989 | locus YBR023C, strain chs3, hits give low values 1 | locus YBR171W, strain sec66, hits give low values 0.986 | locus YBR229C, strain ROT2, hits give low values 0.996 | locus YBR231C, strain swc5, hits give low values 0.993 | locus YBR279W, strain paf1, hits give low values 1.01 | locus YCL011C, strain gbp2, hits give low values 0.984 | locus YCL016C, strain dcc1, hits give low values 1.01 | locus YCL029C, strain bik1, hits give low values 0.984 | locus YCL061C, strain MRC1, hits give low values 1.02 | locus YCL069W, strain vba3, hits give low values 0.99 | locus YCR088W, strain abp1, hits give low values 0.991 | locus YDL005C, strain med2, hits give low values 0.994 | locus YDL035C, strain GPR1, hits give low values 1.03 | locus YDL040C, strain nat1, hits give low values 0.986 | locus YDL074C, strain BRE1, hits give low values 0.994 | locus YDL101C, strain DUN1, hits give low values 0.984 | locus YDL185W, strain tfp1, hits give low values 0.981 | locus YDL192W, strain arf1, hits give low values 0.993 | locus YDR001C, strain nth1, hits give low values 0.998 | locus YDR069C, strain doa4, hits give low values 1.01 | locus YDR101C, strain arx1, hits give low values 0.991 | locus YDR137W, strain rgp1, hits give low values 1.05 | locus YDR159W, strain sac3, hits give low values 1.02 | locus YDR162C, strain NBP2, hits give low values 1.02 | locus YDR195W, strain ref2 0.941 | locus YDR297W, strain sur2, hits give low values 1 | locus YDR318W, strain mcm21, hits give low values 0.993 | locus YDR334W, strain swr1, hits give low values 0.986 | locus YDR335W, strain msn5, hits give low values 0.987 | locus YDR388W, hits give low values 0.98 | locus YDR392W, strain spt3, hits give low values 0.991 | locus YDR502C, strain sam2, hits give low values 0.973 | locus YEL003W, strain gim4, hits give low values 0.995 | locus YEL037C, strain rad23, hits give low values 0.984 | locus YEL061C, strain CIN8 (second series), hits give low values 0.987 | locus YEL061C, strain CIN8, hits give low values 1.01 | locus YER015W, strain faa2, hits give low values 1 | locus YER016W, strain bim1, hits give low values 1 | locus YER110C, hits give low values 0.978 | locus YER111C, strain swi4, hits give low values 0.987 | locus YER155C, strain BEM2 (second series), hits give low values 1.02 | locus YER155C, strain BEM2, hits give low values 0.988 | locus YER167W, strain BCK2, hits give low values 1 | locus YFR010W, strain ubp6, hits give low values 0.979 | locus YGL078C, strain dbp3, hits give low values 0.994 | locus YGL086W, strain mad1, hits give low values 0.985 | locus YGL167C, strain pmr1, hits give low values 1.01 | locus YGL173C, strain kem1, hits give low values 1.01 | locus YGL227W, strain vid30, hits give low values 0.994 | locus YGL240W, strain doc1, hits give low values 0.984 | locus YGL248W, strain PDE1, hits give low values 0.988 | locus YGL253W, strain hxk2, hits give low values 0.966 | locus YGR135W, strain pre9, hits give low values 0.973 | locus YGR229C, strain SMI1, hits give low values 1.02 | locus YGR252W, strain gcn5, hits give low values 0.952 | locus YHR013C, strain ard1, hits give low values 0.994 | locus YHR027C, strain rpn1, hits give low values 1.01 | locus YHR079C, strain IRE1 (second series), hits give low values 0.99 | locus YHR094C, strain hxt1, hits give low values 0.983 | locus YHR129C, strain ARP1, hits give low values 0.997 | locus YHR142W, strain chs7, hits give low values 0.991 | locus YHR200W, strain rpn10, hits give low values 0.975 | locus YIL066C, strain RNR3, hits give low values 1 | locus YIL073C, strain SPO22, hits give low values 1 | locus YIL125W, strain kgd1, hits give low values 0.989 | locus YIR030C, strain dcg1, hits give low values 0.987 | locus YJL092W, strain hpr5, hits give low values 0.985 | locus YJL095W, strain BCK1 (second series), hits give low values 1 | locus YJL095W, strain BCK1, hits give low values 0.988 | locus YJL115W, strain asf1, hits give low values 0.994 | locus YJL129C, strain trk1, hits give low values 0.996 | locus YJL134W, strain LCB3, hits give low values 0.998 | locus YJL154C, strain vps35, hits give low values 1 | locus YJL164C, strain tpk1, hits give low values 1.01 | locus YJL166W, strain qcr8, hits give low values 1.02 | locus YJL168C, strain set2, hits give low values 0.988 | locus YJL187C, strain SWE1 (second series), hits give low values 0.977 | locus YJL187C, strain SWE1, hits give low values 1 | locus YJR043C, strain POL32, hits give low values 1.02 | locus YKL009W, strain mrt4, hits give low values 1.01 | locus YKL068W, hits give low values 0.992 | locus YKL085W, strain MDH1 (second series), hits give low values 1 | locus YKL085W, strain MDH1, hits give low values 1 | locus YKL160W, strain elf1, hits give low values 1.02 | locus YKL190W, strain CNB1, hits give low values 1.01 | locus YKR001C, strain vps1, hits give low values 0.983 | locus YKR026C, strain gcn3, hits give low values 1 | locus YKR091W, strain srl3, hits give low values 1 | locus YLL001W, strain dnm1, hits give low values 1.03 | locus YLL026W, hits give low values 1.01 | locus YLL041C, strain sdh2, hits give low values 0.993 | locus YLR027C, strain aat2, hits give low values 1.01 | locus YLR039C, strain RIC1, hits give low values 1.06 | locus YLR058C, strain SHM2, hits give low values 0.992 | locus YLR102C, strain apc9, hits give low values 0.987 | locus YLR221C, strain rsa3, hits give low values 1 | locus YLR258W, strain gsy2, hits give low values 0.996 | locus YLR262C, strain YPT6 (second series), hits give low values 1.03 | locus YLR262C, strain YPT6, hits give low values 1.1 | locus YLR268W, strain sec22, hits give low values 0.994 | locus YLR320W, strain mms22, hits give low values 1.01 | locus YLR342W, strain FKS1 (second series), hits give low values 1.05 | locus YLR342W, strain FKS1, hits give low values 1.01 | locus YLR357W, strain rsc2, hits give low values 0.97 | locus YLR370C, strain arc18, hits give low values 0.983 | locus YLR371W, strain rom2, hits give low values 0.992 | locus YLR384C, strain iki3, hits give low values 0.997 | locus YLR418C, strain cdc73, hits give low values 0.956 | locus YML016C, strain PPZ1, hits give low values 0.999 | locus YML032C, strain rad52, hits give low values 0.986 | locus YML120C, strain ndi1, hits give low values 1 | locus YML124C, strain tub3, hits give low values 0.994 | locus YMR058W, strain fet3, hits give low values 0.999 | locus YMR078C, strain ctf18, hits give low values 1 | locus YMR125W, strain sto1, hits give low values 0.987 | locus YMR129W, hits give low values 1.01 | locus YMR205C, strain PFK2, hits give low values 1.04 | locus YMR223W, strain ubp8, hits give low values 0.996 | locus YMR231W, strain pep5, hits give low values 0.97 | locus YMR307W, strain GAS1, hits give low values 1.07 | locus YNL067W, strain RPL9B, hits give low values 0.987 | locus YNL071W, strain lat1, hits give low values 0.993 | locus YNL209W, strain ssb2, hits give low values 1.01 | locus YNL233W, strain BNI4, hits give low values 1 | locus YNL248C, strain rpa49, hits give low values 0.996 | locus YNL250W, strain rad50, hits give low values 0.978 | locus YNL271C, strain bni1, hits give low values 0.97 | locus YNL298W, strain CLA4, hits give low values 0.996 | locus YNL307C, strain MCK1, hits give low values 0.986 | locus YNL322C, strain KRE1 (second series), hits give low values 0.99 | locus YNR049C, strain mso1, hits give low values 1 | locus YNR052C, strain pop2, hits give low values 0.966 | locus YOL006C, strain TOP1, hits give low values 1.05 | locus YOL012C, strain htz1 0.864 | locus YOL147C, strain pex11, hits give low values 0.982 | locus YOR001W, strain rrp6, hits give low values 0.973 | locus YOR061W, strain CKA2, hits give low values 0.998 | locus YOR069W, strain VPS5, hits give low values 0.99 | locus YOR070C, strain gyp1, hits give low values 1 | locus YOR080W, strain dia2, hits give low values 1 | locus YOR083W, strain WHI5, hits give low values 1.02 | locus YOR106W, strain vam3, hits give low values 1.01 | locus YOR136W, strain idh2, hits give low values 0.993 | locus YOR144C, strain elg1, hits give low values 0.988 | locus YOR184W, strain ser1, hits give low values 1.02 | locus YOR265W, strain rbl2, hits give low values 0.996 | locus YOR270C, strain vph1, hits give low values 1.02 | locus YOR290C, strain snf2, hits give low values 0.981 | locus YOR316C, strain cot1, hits give low values 0.984 | locus YPL051W, strain arl3, hits give low values 1.02 | locus YPL055C, strain LGE1, hits give low values 1.02 | locus YPL078C, strain atp4, hits give low values 1.02 | locus YPL106C, strain sse1, hits give low values 0.996 | locus YPL240C, strain hsp82, hits give low values 0.999 | locus YPR119W, strain clb2, hits give low values 0.981 | locus YPR141C, strain kar3, hits give low values 0.996 | locus YPR163C, strain tif3, hits give low values 0.975 | locus YPR167C, strain met16, hits give low values 0.985 | strain wtn01, hits give low values 1
